# Compounds without any hit were thinned out: in the full panel of roughly 79,000, 15% have a hit. Unmarked numbers belong to inactive results. Activity calls are given as the source filed them. No stated cut-off is given here; in the data, active means growth inhibition above about 70%; inactive means the rest.
# Assay: NCI Yeast Anticancer Drug Screen. Data for the cln2 rad14 strain (AID 165);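 further: 0% = growth equal to vehicle treated cultures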
# Settings: S. cerevisiae cln2 rad14 strain, at 50.0 µM (retest, dose inferred, filed as 5.0), active compounds read high
# Summary of the method: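 Yeast strain cln2 rad14, bearing defects in cell cycle control and DNA repair, serves as the test system; values reflect growth inhibition compared with vehicle.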
row,Structure (SMILES),growth inhibition
1,CCC/C(Cl)=N\OC(=O)Nc1cccc(C(F)(F)F)c1,98% (active)
2,[O-][n+]1c2ccc(O)cc2nc2ccc(Cl)cc21,9%
3,Clc1ccccc1C1OC1c1ccccc1Cl (stereo not drawn),99% (active)
4,c1ccc2c(c1)c1ncccc1c1nccnc21,-59%
5,CC(=O)Nc1ccc2c(c1)C(=Nc1ccc(C(=O)O)cc1)c1ccccc1-2,8%
6,COc1ccc(OC)c2cc3ccccc3cc12,51%
7,COc1cc(C2c3cc4c(cc3OC(NNc3ccccc3)C2C)OCO4)cc(OC)c1OC (stereo not drawn),95% (active)
8,O=C1c2cc([N+](=O)[O-])ccc2-c2cccc(F)c21,30%
9,CCCCCCCCCCCC(=O)N(C)C,98% (active)
10,CCCCCCCCCCCC1=C(O)C(=O)C=C(O)C1=O,88% (active)
11,Cc1ccc(CSC(N)=Nc2ccccc2)cc1C,14%
12,CCCCCCCCCCC1CCC(=O)O1 (stereo not drawn),15%
13,O=[N+]([O-])c1cc(CCl)ccc1CCl,97% (active)
14,Nc1ccc2c(c1)C(=O)c1cccc(N)c1C2=O,77% (active)
15,CCCCCCCCCCNC(=O)OCC,15%
16,CC1=C(C)Cc2c(O)ccc(O)c2C1,98% (active)
17,COc1ccc2c(c1)C(=O)c1ccccc1C2,4%
18,CCC(=O)OCCn1c2nc(=O)[nH]c(=O)c-2nc2cc(C)c(C)cc21,3%
19,O=C(OCCN1CCCCCC1)C(c1ccsc1)C1CCCCC1 (stereo not drawn),49%
20,Oc1c(Br)cc(Br)cc1C1CCCCC1,99% (active)

row,Structure (SMILES),growth inhibition
1,CC1(C)[C@@H]2CC[C@]1(C)[C@H](OC(=O)CSC#N)C2,91% (active)
2,S=C(N/N=C(/c1ccccc1)c1ccccn1)N1CCCCCC1,96% (active)
3,Cc1ccc2[nH]c3c(C)c4cc[n+](C)cc4c(C)c3c2c1,37%
4,CNC(=O)OCc1c(COC(=O)NC)c(-c2ccc(-c3ccccc3)cc2)n(C)c1C,56%
5,COc1ccccc1/C=C1\Sc2scc(-c3cccc([N+](=O)[O-])c3)[n+]2C1=O,96% (active)
6,O=[N+]([O-])c1ccc2c(c1)C(N1CCN(CCO)CC1)Cc1ccc(F)cc1S2 (stereo not drawn),43%
7,Cc1ccc(CCC2=CCCc3c2ccc2ccccc32)cc1,-10%
8,O=[N+]([O-])c1cccc2nccc(NCCCO)c12,91% (active)
9,Cc1ccc(-n2cc(-c3ccc(Cl)cc3)c(C#N)c2N)cc1,7%
10,Cc1ccc(S/N=C\c2ccccc2O)cc1,-23%
11,O=C(O)C1OC1(c1cccc(Cl)c1)c1ccccc1Cl (stereo not drawn),96% (active)
12,NC(=S)N/N=C\c1nccc2ccccc12,97% (active)
13,Clc1cccc(C(Nc2nncs2)Nc2nncs2)c1Cl,25%
14,O=C(OCC=C1CCCC1)c1cc([N+](=O)[O-])cc([N+](=O)[O-])c1,4%
15,O=C(Nc1ccccc1)C(=O)C(C(=O)c1ccccc1)C(c1ccccc1)c1ccccc1 (stereo not drawn),53%
16,N#CN1C2CCC1CC(=O)C2,34%
17,COc1ccccc1C(=O)OCC1CCCN2CCCCC12 (stereo not drawn),8%
18,CCNc1nnc(CSc2nc(-c3ccccc3)c(-c3ccccc3)[nH]2)s1,97% (active)
19,O=C1c2ccccc2-c2n[nH]c3cccc1c23,87% (active)

# Same assay, conditions: S. cerevisiae cln2 rad14 strain, at 50.0 µM, active compounds read high
row,Structure (SMILES),growth inhibition
1,CCC/C(Cl)=N\OC(=O)Nc1cccc(C(F)(F)F)c1,89.7% (active)
2,[O-][n+]1c2ccc(O)cc2nc2ccc(Cl)cc21,43.1%
3,Clc1ccccc1C1OC1c1ccccc1Cl (stereo not drawn),13.6%
4,c1ccc2c(c1)c1ncccc1c1nccnc21,-40.5%
5,CC(=O)Nc1ccc2c(c1)C(=Nc1ccc(C(=O)O)cc1)c1ccccc1-2,43.9%
6,COc1ccc(OC)c2cc3ccccc3cc12,39.6%
7,COc1cc(C2c3cc4c(cc3OC(NNc3ccccc3)C2C)OCO4)cc(OC)c1OC (stereo not drawn),53%
8,O=C1c2cc([N+](=O)[O-])ccc2-c2cccc(F)c21,54.9%
9,CCCCCCCCCCCC(=O)N(C)C,91.5% (active)
10,CCCCCCCCCCCC1=C(O)C(=O)C=C(O)C1=O,35.9%
11,Cc1ccc(CSC(N)=Nc2ccccc2)cc1C,-4.5%
12,CCCCCCCCCCC1CCC(=O)O1 (stereo not drawn),97.7% (active)
13,O=[N+]([O-])c1cc(CCl)ccc1CCl,98.3% (active)
14,Nc1ccc2c(c1)C(=O)c1cccc(N)c1C2=O,54.6%
15,CCCCCCCCCCNC(=O)OCC,98.3% (active)
16,CC1=C(C)Cc2c(O)ccc(O)c2C1,48.9%
17,COc1ccc2c(c1)C(=O)c1ccccc1C2,-19.8%
18,CCC(=O)OCCn1c2nc(=O)[nH]c(=O)c-2nc2cc(C)c(C)cc21,19.9%
19,O=C(OCCN1CCCCCC1)C(c1ccsc1)C1CCCCC1 (stereo not drawn),63.5%
20,Oc1c(Br)cc(Br)cc1C1CCCCC1,89.6% (active)

row,Structure (SMILES),growth inhibition
1,CC1(C)[C@@H]2CC[C@]1(C)[C@H](OC(=O)CSC#N)C2,94.8% (active)
2,S=C(N/N=C(/c1ccccc1)c1ccccn1)N1CCCCCC1,82.5% (active)
3,Cc1ccc2[nH]c3c(C)c4cc[n+](C)cc4c(C)c3c2c1,62.3%
4,CNC(=O)OCc1c(COC(=O)NC)c(-c2ccc(-c3ccccc3)cc2)n(C)c1C,-6.8%
5,COc1ccccc1/C=C1\Sc2scc(-c3cccc([N+](=O)[O-])c3)[n+]2C1=O,87.6% (active)
6,O=[N+]([O-])c1ccc2c(c1)C(N1CCN(CCO)CC1)Cc1ccc(F)cc1S2 (stereo not drawn),78.6% (active)
7,Cc1ccc(CCC2=CCCc3c2ccc2ccccc32)cc1,16.8%
8,O=[N+]([O-])c1cccc2nccc(NCCCO)c12,57.9%
9,Cc1ccc(-n2cc(-c3ccc(Cl)cc3)c(C#N)c2N)cc1,43.6%
10,Cc1ccc(S/N=C\c2ccccc2O)cc1,34.9%
11,O=C(O)C1OC1(c1cccc(Cl)c1)c1ccccc1Cl (stereo not drawn),90.7% (active)
12,NC(=S)N/N=C\c1nccc2ccccc12,97.5% (active)
13,Clc1cccc(C(Nc2nncs2)Nc2nncs2)c1Cl,-2.6%
14,O=C(OCC=C1CCCC1)c1cc([N+](=O)[O-])cc([N+](=O)[O-])c1,-6.45%
15,O=C(Nc1ccccc1)C(=O)C(C(=O)c1ccccc1)C(c1ccccc1)c1ccccc1 (stereo not drawn),41.2%
16,N#CN1C2CCC1CC(=O)C2,74.8% (active)
17,COc1ccccc1C(=O)OCC1CCCN2CCCCC12 (stereo not drawn),90.9% (active)
18,CCNc1nnc(CSc2nc(-c3ccccc3)c(-c3ccccc3)[nH]2)s1,75% (active)
19,O=C1c2ccccc2-c2n[nH]c3cccc1c23,38.9%

# — PubChem BioAssay (NCI)
